Here are results for 14 compounds from PubChem BioAssay.

Structures are written as SMILES. Active and inactive are the calls of the source.

Test [1] in a line: binders of probe aFSTL3 on microarray, primary screen, stem cell growth factor project, biochemical, small-molecule microarray, fluorescence 635/667 (AID 1064).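 Note: measures binding of the biotinylated anti-FSTL3 antibody to printed compounds.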 The settings on record: higher = more signal.
Test [2] is described as follows: binders from COS7 lysate, DM2A8 probe, primary screen, torsin A project, cell lysate, small-molecule microarray, fluorescence 635/667 (AID 1065). The settings on record: higher = more signal, COS7 lysate expressing mutant human TOR1A.
Test [3] can be described thus: binders of probe aFGF2 on microarray, primary screen, stem cell growth factor project, biochemical, small-molecule microarray, fluorescence 635/667 (AID 1067).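 Note: measures binding of biotinylated aFGF2 protein to printed compounds on slides; z-score merges feature fluorescence and signal-to-noise across triplicate slides.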 Conditions: higher = more signal.
Test [4] is described as follows: binders of probe aFGF10 on microarray, primary screen, stem cell growth factor project, biochemical, small-molecule microarray, fluorescence 635/667 (AID 1071).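 Note: score merges 667 nm spot intensity and signal to noise from triplicate slides.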 The settings on record: higher = more signal.
Test [5] concerns the target Neurogenic locus notch homolog protein 2 (Homo sapiens) (UniProt Q04721). Nature of the test: Notch2 binders on small-molecule microarrays, primary screen, biochemical, small-molecule microarray, 635 nm fluorescence, stem cell growth factors (AID 1073). The settings on record: Notch2 binding, higher = more signal.
For test [6], the target named is Pro-neuregulin-1, membrane-bound isoform (Homo sapiens) (UniProt Q02297). Briefly: NRG1 binders on small-molecule microarrays, primary screen, psychiatric disease protein project, biochemical, small-molecule microarray, fluorescence 635/667 (AID 1075).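 Note: score combines 667 nm spot fluorescence with signal to noise.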 Conditions: NRG1 binding, 635 nm fluorescence, higher = more signal.
Sequence of Pro-neuregulin-1, membrane-bound isoform (Homo sapiens) (Q02297 whole entry, looked up, the tested form may be a part, canonical isoform): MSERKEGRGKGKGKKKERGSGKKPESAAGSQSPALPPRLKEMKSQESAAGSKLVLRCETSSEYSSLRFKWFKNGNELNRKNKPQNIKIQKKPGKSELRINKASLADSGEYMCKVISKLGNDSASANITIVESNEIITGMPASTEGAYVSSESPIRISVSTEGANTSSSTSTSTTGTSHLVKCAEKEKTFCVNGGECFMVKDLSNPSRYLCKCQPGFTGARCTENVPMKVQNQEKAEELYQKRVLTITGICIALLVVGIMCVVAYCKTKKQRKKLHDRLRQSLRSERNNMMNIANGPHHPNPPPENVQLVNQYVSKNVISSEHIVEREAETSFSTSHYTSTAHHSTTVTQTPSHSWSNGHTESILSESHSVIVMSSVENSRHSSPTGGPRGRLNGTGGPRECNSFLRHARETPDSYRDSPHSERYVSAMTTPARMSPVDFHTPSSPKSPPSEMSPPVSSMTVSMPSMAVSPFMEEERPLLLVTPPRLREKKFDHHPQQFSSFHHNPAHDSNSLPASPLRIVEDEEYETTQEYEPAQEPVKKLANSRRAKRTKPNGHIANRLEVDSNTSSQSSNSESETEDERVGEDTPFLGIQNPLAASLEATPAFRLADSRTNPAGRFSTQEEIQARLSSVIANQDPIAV
The subject of test [7] is Neuregulin-1 EGF-like domain. Nature of the test: binders of neuregulin-1 EGF-like domain, primary screen, biochemical, small-molecule microarray, 635 nm fluorescence (AID 1081).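 Note: binding of the protein to compounds printed on small-molecule microarray slides.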 Conditions: small-molecule microarray binding, higher = more signal.
A short description of test [8]: FRG1 promoter luciferase signal modulators, primary screen, FRG1 inhibition for FSHD, cell-based, C2C12 myotubes, firefly/Renilla luciferase, luminescence (AID 1084). The settings on record: higher = more signal, called active from +8 up or from −8 down.
Test [9] is described as follows: binders of probe aFST on microarray, primary screen, stem cell growth factor project, biochemical, small-molecule microarray, fluorescence 635/667 (AID 1086).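 Note: score merges 667 nm fluorescence with signal-to-noise of each printed compound spot.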 The settings on record: higher = more signal.
Test [10] in a line: binders of probe aHhip on microarray, primary screen, stem cell growth factor project, biochemical, small-molecule microarray, fluorescence 635/667 (AID 1087).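 Note: score merges spot fluorescence at 667nm with spot signal to noise ratio.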 Conditions: higher = more signal.

Sequence of Neurogenic locus notch homolog protein 2 (Homo sapiens) (Q04721 whole entry, looked up, canonical isoform): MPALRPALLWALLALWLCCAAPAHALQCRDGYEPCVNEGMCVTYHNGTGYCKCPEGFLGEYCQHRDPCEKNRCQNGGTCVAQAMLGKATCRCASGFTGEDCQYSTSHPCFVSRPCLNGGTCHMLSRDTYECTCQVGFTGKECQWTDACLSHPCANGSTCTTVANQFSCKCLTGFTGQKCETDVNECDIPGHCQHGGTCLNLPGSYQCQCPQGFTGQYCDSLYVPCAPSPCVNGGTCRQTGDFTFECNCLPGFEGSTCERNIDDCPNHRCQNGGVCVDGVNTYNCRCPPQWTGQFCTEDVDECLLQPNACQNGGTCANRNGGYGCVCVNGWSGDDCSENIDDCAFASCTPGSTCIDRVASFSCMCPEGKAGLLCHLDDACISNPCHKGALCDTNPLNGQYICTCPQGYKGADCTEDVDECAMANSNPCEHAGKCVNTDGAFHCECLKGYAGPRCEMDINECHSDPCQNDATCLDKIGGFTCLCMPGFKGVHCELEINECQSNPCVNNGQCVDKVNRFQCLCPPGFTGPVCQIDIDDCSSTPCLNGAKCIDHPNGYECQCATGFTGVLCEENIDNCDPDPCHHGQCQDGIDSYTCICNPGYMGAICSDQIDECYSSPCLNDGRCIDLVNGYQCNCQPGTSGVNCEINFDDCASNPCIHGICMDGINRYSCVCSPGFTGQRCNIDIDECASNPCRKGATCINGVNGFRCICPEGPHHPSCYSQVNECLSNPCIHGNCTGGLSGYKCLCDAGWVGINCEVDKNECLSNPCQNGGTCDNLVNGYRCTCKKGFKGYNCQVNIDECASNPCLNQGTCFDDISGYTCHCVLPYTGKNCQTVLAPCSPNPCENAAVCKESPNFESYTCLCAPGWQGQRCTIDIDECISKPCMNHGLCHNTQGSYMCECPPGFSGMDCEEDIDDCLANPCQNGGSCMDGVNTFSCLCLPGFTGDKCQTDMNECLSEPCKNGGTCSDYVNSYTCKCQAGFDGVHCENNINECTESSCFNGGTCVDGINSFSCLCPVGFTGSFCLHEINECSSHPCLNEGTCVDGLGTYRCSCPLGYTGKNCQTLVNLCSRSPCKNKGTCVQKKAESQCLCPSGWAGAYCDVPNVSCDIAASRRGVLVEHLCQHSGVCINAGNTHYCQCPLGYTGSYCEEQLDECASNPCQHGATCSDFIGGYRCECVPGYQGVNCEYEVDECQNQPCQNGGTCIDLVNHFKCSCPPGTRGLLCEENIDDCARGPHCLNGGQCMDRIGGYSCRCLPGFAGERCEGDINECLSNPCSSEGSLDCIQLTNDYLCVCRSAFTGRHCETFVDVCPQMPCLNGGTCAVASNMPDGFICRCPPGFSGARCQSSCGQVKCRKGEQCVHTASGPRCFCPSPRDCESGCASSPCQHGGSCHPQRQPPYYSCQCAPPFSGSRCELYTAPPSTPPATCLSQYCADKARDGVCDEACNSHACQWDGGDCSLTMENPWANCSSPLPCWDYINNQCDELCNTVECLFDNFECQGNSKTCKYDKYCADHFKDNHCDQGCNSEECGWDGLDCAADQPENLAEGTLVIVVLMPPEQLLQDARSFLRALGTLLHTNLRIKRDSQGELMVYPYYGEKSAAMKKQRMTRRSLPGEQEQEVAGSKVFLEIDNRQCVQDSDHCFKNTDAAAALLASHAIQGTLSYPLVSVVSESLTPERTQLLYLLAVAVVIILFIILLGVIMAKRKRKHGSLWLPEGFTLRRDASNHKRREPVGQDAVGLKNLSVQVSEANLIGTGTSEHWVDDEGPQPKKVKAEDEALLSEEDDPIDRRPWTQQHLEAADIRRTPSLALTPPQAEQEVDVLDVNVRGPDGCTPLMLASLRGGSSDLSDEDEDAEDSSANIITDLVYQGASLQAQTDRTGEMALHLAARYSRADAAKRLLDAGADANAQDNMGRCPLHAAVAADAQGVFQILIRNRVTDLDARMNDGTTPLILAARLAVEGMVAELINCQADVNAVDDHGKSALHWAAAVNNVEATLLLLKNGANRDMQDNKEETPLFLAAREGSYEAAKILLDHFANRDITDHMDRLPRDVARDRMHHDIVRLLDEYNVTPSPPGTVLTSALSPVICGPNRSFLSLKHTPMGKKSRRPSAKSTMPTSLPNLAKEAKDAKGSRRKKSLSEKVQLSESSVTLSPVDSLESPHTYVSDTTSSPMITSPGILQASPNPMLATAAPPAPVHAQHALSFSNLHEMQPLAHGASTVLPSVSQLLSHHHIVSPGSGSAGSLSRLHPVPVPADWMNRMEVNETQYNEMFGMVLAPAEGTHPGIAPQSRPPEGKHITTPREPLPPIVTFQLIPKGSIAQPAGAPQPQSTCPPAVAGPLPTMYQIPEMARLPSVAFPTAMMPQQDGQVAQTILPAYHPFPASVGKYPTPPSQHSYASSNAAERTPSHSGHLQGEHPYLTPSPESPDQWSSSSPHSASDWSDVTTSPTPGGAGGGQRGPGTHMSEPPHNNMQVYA

Take `CCOC(=O)[C@H]1C/C=C/C[C@H](C(=O)OCC)C(=O)O[C@H]2[C@@H](OC)O[C@H](CO)[C@@H](OC(=O)Nc3cccc(F)c3)[C@@H]2OC1=O`: the composite z-score is -0.621 in [1]; -0.125 in test [2]; -0.0766 in test [3]; 0.39 in [4]; 0.196 in test [5]; 1.21 in [6]. Also, the composite z-score is 1.15 in test [7], 0.0218 in [9] and -0.444 in test [10]. Moreover, in test [8], the z-score was 0.15 (inactive).

For `CC(=O)NCCCC[C@@H]1NC(=O)[C@@H]2C[C@H](C(=O)NCCCCN(C)C)[C@H](c3cccc(OCCO)c3)N2C1=O`, the composite z-score in test [1] is 0.123; in test [2], 0.537; in test [3] it was -0.108; in [4], -0.107; in test [5], -0.569; in test [6], -0.283. The figures for the composite z-score in test [7], in [9] and in test [10] were 1.12, 0.571 and -0.236, respectively. Besides, in test [8], the z-score was 3.26 (inactive).

Regarding `O=C1c2ccccc2[C@@]2(Cc3ccccc3N(CCN3CCOCC3)C2=O)[C@H](c2ccc(CO)cc2)N1Cc1ccccc1`, the composite z-score in test [1] was -0.0459; in test [2], -0.374; in [3] it was -0.166; in test [4] it was -0.318; in [5], -0.933; in test [6], -0.561. For the same compound, the composite z-score in test [7] was -0.86; in [9] it was -0.0633; in test [10], -0.0618. The z-score in test [8] is -0.0352 (inactive).

Regarding `COCC(=C=CC[C@@H](O)c1ccccc1OCCO)C[C@@H](O)c1cc(Cl)cc(Cl)c1O`, the composite z-score in [1] was -0.685; in test [2], 0.528; in test [3], -0.0276; in test [4] it was 1.14; in test [5], 1.09; in [6] it was 0.935. The composite z-score was determined as 1 in test [7], 0.624 in [9] and 0.164 in [10]. In addition, the z-score in test [8] was -0.914 (inactive).

Regarding `O=C1NC(=O)C2C1C=CC(C(O)Cc1ccccc1)N2Nc1ccc(Cl)cc1Cl` (stereo not given), the composite z-score in test [1] was 0.536; in test [2], -0.169; in test [3] it was -0.0374; in test [4] it was -0.634; in [5] it was 0.614; in [6], 2. The composite z-score in test [7] is 0.371; in [9], 0.337; in test [10] it was 0.176. Further, the z-score in test [8] was 1.53 (inactive).

Regarding `COc1cc2c(cc1OC)CN(C(=O)[C@H]1[C@@H]3C(=O)O[C@@H](c4ccccc4)[C@@H](c4ccccc4)N3[C@@H](c3ccc(O)cc3)[C@]13C(=O)Nc1ccc(C#CC4=CCCCC4)cc13)CC2`, the composite z-score in test [1] is -0.0904; in [2] it was 1.36; in test [3] it was 0.088; in test [4], 1.24; in [5], 1.24; in [6], 1.33. Moreover, the composite z-score in [7] stood at 1.21; in test [9] it was 0.827; in test [10], 0.421. Also, the z-score in [8] was -0.139 (inactive).

Turning to `O=C(NCc1ccccc1)[C@@H]1c2ccccc2C(=O)N(CC23CC4CC(CC(C4)C2)C3)[C@H]1c1ccc(CO)cc1`, the composite z-score in [1] was -0.906; in test [2] it was 0.0469; in test [3], -0.0494; in [4], 0.484; in test [5] it was 1.01; in test [6] it was 1.45. In addition, the composite z-score in [7] was 1.2; in test [9] it was 0.193; in test [10], -0.0994. Moreover, in [8], the z-score was -3.34 (inactive).

On to `CCOC(=O)[C@H]1C/C=C/C[C@H](C(=O)OCC)C(=O)O[C@H]2[C@@H](OC)O[C@H](CO)[C@@H](OC(=O)Nc3ccc(C#N)cc3)[C@@H]2OC1=O`, for which the composite z-score in test [1] is 0.0283; in test [2], -0.317; in test [3], -0.0414; in test [4], 0.287; in test [5], -0.194; in [6], 1.39. Further, the composite z-score in test [7] was 1.02; in [9], 0.143; in test [10] it was -0.119. Further, the z-score in test [8] is -0.1 (inactive).

Consider `COc1ccc(CCN2C(=O)[C@@]3(Cc4ccccc42)c2ccccc2C(=O)N(Cc2ccccc2C(F)(F)F)[C@H]3c2ccc(CO)cc2)cc1`, for which the composite z-score is -0.402 in test [1]; -0.0678 in test [2]; -0.128 in test [3]; -0.106 in test [4]; -0.112 in [5]; -0.112 in test [6]. The composite z-score in [7] is 0.791; in [9] it was -0.256; in test [10], -0.0994. Further, the z-score in test [8] was 0.453 (inactive).

On to `C=CCN(Cc1ccccc1)C(=O)C(c1cccs1)N(CCOCCO)C(=O)/C=C\C(=O)O` (stereo not given), for which the composite z-score in [1] is 0.713; in test [2] it was -1.43; in test [3], -0.203; in test [4] it was -0.873; in [5], -1.04; in test [6], -0.353. The figures for the composite z-score in test [7], in test [9] and in test [10] were -0.421, -1.59 and -0.341, respectively. In addition, the z-score in test [8] was 0.919 (inactive).

`COc1ccc(C(O)C2C=CC3C(=O)N(c4ccccc4)C(=O)C3N2Nc2ccc(C(C)C)cc2)cc1OCc1ccccc1` (stereo not given): the composite z-score stood at 0.838 in test [1]; 0.369 in test [2]; 0.227 in [3]; 1.08 in test [4]; 1.61 in test [5]; 1.26 in [6]. The results for the composite z-score in test [7], in test [9] and in [10] were 1.1, 1.62 and -0.168, respectively. For the same compound, the z-score in [8] was -1.44 (inactive).

`COC(=O)[C@@]1(Cc2ccc(F)cc2)[C@H]2c3cc(C(=O)N4CCCC4)n(Cc4ccc(C)o4)c3C[C@H]2CN1C(=O)c1ccccc1`: the composite z-score in test [1] worked out at 0.285; in test [2], 0.145; in test [3] it was 0.157; in test [4], 0.883; in [5], 1.53; in [6], 0.714. Besides, the composite z-score in test [7] was 1.14; in [9], 1.29; in [10], 0.2. In addition, the z-score in test [8] was 1.62 (inactive).

Regarding `COc1ccc([Si](C)(C)[C@@H]2[C@@H](CCO)O[C@]3(C(=O)N(Cc4ccc(N5C(=O)COc6ccccc65)cc4)c4ccccc43)[C@H]2C)cc1`, the composite z-score in [1] is -0.0069; in [2] it was 0.408; in test [3], -0.0474; in test [4] it was 1.24; in test [5], 1.18; in [6], 1.01. For the same compound, the composite z-score is 1.17 in test [7], 0.288 in test [9] and 0.0373 in test [10]. Moreover, in [8], the z-score is -2.74 (inactive).

Regarding `C=CCC(OC(C)=O)[C@@H]1[C@@H](N(Cc2ccc(-c3ccccc3)cc2)C(=O)Cc2ccc(F)cc2)c2cc(OCCCO)ccc2N1C(=O)c1ccc(-c2ccccc2)cc1` (stereo not given in full), the composite z-score in test [1] was 0.124; in [2] it was 0.143; in test [3], -0.0145; in [4] it was -0.0694; in test [5], -0.305; in test [6] it was -0.23. For the same compound, the composite z-score in test [7] is -0.937; in test [9], 0.0621; in test [10], -0.0994. Further, in [8], the z-score was -0.432 (inactive).
